# Columns and labels:
# Test in all cases: DAPPL (digital affinity profiling via proximity ligation, sequencing); 10 mM Tris-HCl pH 7.5, 50 mM NaCl, 1 mM DTT, 4% glycerol, room temperature, 30 min; GST-TFs on glutathione beads, 16-mer random dsDNA library, 0.1% formaldehyde crosslink after washing; high values mean tight binding
# [1] = molecular target: T1, FEV (Homo sapiens, UniProt Q99581 1-238); conditions: protein: recombinant; tags: N-terminal GST; dsDNA, one strand shown
# T1 sequence: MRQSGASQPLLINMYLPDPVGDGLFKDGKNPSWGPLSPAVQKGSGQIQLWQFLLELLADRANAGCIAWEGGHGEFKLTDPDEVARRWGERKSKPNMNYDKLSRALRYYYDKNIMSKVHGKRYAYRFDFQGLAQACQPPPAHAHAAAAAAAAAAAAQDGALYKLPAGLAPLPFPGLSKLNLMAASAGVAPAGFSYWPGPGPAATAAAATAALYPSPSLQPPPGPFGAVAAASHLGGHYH
# Summary of the method: (§1)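 Each value of binding signal is a hexamer's read frequency for a factor divided by the same hexamer's frequency in the tag-only sample. Barcoded, bead-captured GST fusions of human transcription factors made in yeast were pooled with that sample and incubated with 200 nmole of a random double-stranded 16-mer DNA library in Tris/NaCl/DTT/glycerol buffer at room temperature for 30 min. Washing, 0.1% formaldehyde crosslinking, proximity ligation, PCR and Illumina NextSeq500 sequencing followed.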
# [2] = molecular target: ETV5 (Homo sapiens, UniProt P41161 1-510); conditions: protein: recombinant; tags: N-terminal GST; dsDNA, one strand shown
# Summary of the method: as §1
# [3] = molecular target: HSF1 (Homo sapiens, UniProt Q00613 1-529); conditions: protein: recombinant; tags: N-terminal GST; chain copies: 3; dsDNA, one strand shown
# Summary of the method: as §1
# [4] = molecular target: T2, SPIC (Homo sapiens, UniProt Q8N5J4 1-248); conditions: protein: recombinant; tags: N-terminal GST; dsDNA, one strand shown
# T2 sequence: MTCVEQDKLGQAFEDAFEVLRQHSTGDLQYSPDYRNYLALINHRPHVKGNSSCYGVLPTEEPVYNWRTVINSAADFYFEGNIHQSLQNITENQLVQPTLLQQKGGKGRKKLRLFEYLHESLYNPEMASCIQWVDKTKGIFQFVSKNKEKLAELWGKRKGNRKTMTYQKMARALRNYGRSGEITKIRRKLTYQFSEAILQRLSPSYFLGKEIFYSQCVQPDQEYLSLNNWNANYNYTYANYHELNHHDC
# Summary of the method: as §1
# [5] = molecular target: ELF4 (Homo sapiens, UniProt Q99607 1-663); conditions: protein: recombinant; tags: N-terminal GST; dsDNA, one strand shown
# Summary of the method: as §1
# [6] = molecular target: T3, ELK4 (Homo sapiens, UniProt P28324-2 1-405); conditions: protein: recombinant; tags: N-terminal GST; dsDNA, one strand shown
# T3 sequence: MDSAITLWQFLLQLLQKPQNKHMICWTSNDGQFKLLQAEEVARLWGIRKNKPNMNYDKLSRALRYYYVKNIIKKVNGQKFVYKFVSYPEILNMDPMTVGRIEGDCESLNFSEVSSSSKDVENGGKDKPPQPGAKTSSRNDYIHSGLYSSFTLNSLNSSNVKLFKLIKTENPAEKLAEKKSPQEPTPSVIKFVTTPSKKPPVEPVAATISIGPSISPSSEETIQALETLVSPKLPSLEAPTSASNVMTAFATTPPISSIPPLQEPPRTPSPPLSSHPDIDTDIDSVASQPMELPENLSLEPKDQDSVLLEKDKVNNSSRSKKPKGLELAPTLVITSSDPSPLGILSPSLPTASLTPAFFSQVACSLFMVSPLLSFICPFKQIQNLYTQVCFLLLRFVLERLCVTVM
# Summary of the method: as §1
# [7] = molecular target: T4, ETV2 (Homo sapiens, UniProt O00321 1-342); conditions: protein: recombinant; tags: N-terminal GST; dsDNA, one strand shown
# T4 sequence: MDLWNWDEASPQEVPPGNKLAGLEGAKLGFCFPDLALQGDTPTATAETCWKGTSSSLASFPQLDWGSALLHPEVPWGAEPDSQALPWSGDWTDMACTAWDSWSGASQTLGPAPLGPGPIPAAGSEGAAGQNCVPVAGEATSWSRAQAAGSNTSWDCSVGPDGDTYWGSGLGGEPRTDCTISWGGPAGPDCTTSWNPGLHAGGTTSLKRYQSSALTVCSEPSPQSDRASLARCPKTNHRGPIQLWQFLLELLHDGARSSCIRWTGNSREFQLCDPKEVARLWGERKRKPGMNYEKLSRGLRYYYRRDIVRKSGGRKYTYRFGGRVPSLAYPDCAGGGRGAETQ
# Summary of the method: as §1
# [8] = molecular target: T5, ELF3 (Homo sapiens, UniProt P78545 1-371); conditions: protein: recombinant; tags: N-terminal GST; dsDNA, one strand shown
# T5 sequence: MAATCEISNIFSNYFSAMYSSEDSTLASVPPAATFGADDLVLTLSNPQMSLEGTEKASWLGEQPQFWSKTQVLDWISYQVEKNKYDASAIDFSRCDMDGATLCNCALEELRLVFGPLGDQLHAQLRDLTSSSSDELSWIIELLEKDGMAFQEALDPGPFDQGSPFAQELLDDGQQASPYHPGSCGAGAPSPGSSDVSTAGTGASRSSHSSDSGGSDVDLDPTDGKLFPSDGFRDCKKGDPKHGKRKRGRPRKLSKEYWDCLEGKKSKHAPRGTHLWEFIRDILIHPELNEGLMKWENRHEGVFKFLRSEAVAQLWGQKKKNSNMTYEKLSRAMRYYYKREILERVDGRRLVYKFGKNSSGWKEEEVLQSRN
# Summary of the method: as §1
# [9] = molecular target: CRX (Homo sapiens, UniProt O43186 1-299); conditions: protein: recombinant; tags: N-terminal GST; dsDNA, one strand shown
# Summary of the method: as §1
# [10] = molecular target: ETV1 (Homo sapiens, UniProt P50549 1-477); conditions: protein: recombinant; tags: N-terminal GST; dsDNA, one strand shown
# Summary of the method: as §1
# [11] = molecular target: T6, ERF (Homo sapiens, UniProt P50548 1-548); conditions: protein: recombinant; tags: N-terminal GST; dsDNA, one strand shown
# T6 sequence: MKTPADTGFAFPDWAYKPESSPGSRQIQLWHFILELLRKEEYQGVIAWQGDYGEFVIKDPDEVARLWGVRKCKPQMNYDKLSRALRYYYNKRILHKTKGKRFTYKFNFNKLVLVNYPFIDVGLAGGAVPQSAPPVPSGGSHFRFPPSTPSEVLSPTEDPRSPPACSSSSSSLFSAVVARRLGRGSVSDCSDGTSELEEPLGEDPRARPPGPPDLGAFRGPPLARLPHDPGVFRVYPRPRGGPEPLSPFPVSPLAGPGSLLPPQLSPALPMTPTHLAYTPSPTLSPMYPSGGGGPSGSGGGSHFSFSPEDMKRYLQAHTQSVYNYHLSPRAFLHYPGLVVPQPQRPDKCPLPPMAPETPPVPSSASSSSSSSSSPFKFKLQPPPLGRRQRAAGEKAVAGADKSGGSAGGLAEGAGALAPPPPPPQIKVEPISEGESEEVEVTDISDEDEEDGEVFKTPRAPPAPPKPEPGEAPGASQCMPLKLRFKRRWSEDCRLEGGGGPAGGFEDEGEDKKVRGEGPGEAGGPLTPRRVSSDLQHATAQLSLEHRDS
# Summary of the method: as §1
# [12] = molecular target: T7, ETV3L (Homo sapiens, UniProt Q6ZN32 1-361); conditions: protein: recombinant; tags: N-terminal GST; dsDNA, one strand shown
# T7 sequence: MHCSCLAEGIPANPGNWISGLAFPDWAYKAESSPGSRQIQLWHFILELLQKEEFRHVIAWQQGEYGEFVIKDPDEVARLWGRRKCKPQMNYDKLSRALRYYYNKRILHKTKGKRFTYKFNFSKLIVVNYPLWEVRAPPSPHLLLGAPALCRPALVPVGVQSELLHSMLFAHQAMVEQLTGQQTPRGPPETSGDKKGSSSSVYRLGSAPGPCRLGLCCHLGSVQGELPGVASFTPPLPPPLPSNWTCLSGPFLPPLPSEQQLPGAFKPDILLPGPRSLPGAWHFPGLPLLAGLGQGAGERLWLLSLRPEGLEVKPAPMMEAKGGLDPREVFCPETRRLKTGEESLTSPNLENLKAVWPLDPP
# Summary of the method: as §1
# [13] = molecular target: T8, ETS2 (Homo sapiens, UniProt P15036 1-469); conditions: protein: recombinant; tags: N-terminal GST; dsDNA, one strand shown
# T8 sequence: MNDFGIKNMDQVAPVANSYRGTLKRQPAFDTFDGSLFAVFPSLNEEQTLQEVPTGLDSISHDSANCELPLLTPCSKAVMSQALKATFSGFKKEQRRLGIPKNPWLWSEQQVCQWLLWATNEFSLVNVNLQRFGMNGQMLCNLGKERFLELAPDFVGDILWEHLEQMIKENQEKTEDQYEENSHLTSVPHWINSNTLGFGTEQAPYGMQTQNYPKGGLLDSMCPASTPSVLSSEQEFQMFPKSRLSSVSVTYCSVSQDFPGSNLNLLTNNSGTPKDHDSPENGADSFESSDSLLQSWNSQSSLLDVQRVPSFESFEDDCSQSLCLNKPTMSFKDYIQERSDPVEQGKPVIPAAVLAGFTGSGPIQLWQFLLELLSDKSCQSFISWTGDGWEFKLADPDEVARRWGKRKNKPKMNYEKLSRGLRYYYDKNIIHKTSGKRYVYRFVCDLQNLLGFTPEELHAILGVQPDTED
# Summary of the method: as §1
# [14] = molecular target: T9, SPDEF (Homo sapiens, UniProt O95238 1-335); conditions: protein: recombinant; tags: N-terminal GST; dsDNA, one strand shown
# T9 sequence: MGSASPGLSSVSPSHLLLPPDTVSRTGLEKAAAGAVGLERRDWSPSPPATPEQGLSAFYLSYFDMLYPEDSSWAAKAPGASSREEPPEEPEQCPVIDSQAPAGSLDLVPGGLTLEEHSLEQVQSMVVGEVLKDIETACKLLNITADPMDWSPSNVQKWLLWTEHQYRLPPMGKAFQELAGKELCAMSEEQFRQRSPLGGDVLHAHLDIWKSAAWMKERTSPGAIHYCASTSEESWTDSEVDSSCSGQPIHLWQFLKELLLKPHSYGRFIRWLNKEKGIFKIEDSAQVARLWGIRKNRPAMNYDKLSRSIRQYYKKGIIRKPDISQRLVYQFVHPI
# Summary of the method: as §1
# [15] = molecular target: T10, ETV7 (Homo sapiens, UniProt Q9Y603 1-341); conditions: protein: recombinant; tags: N-terminal GST; dsDNA, one strand shown
# T10 sequence: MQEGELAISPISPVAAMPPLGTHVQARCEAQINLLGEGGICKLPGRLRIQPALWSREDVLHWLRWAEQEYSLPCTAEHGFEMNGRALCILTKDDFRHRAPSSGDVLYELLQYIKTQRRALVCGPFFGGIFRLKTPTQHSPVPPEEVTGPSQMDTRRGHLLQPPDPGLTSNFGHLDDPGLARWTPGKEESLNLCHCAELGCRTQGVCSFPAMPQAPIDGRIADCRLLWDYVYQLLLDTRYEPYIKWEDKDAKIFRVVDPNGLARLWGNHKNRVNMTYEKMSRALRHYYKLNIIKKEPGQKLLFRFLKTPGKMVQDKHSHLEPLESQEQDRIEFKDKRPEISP
# Summary of the method: as §1
# [16] = molecular target: T11, ELF5 (Homo sapiens, UniProt Q9UKW6-2 1-255); conditions: protein: recombinant; tags: N-terminal GST; dsDNA, one strand shown
# T11 sequence: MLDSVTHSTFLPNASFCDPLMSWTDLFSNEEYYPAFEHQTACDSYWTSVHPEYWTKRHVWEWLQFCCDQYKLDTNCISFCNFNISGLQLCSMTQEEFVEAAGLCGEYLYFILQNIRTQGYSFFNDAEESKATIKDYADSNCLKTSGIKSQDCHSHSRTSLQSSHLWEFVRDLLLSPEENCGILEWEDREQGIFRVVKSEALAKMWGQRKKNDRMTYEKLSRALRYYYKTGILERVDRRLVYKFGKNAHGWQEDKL
# Summary of the method: as §1
# [17] = molecular target: T12, ETV3 (Homo sapiens, UniProt P41162-2 1-143); conditions: protein: recombinant; tags: N-terminal GST; dsDNA, one strand shown
# T12 sequence: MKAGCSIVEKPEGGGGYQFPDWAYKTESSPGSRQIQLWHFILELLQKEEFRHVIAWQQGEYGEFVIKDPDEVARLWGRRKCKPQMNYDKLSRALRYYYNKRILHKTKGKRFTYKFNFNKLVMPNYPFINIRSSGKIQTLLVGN
# Summary of the method: as §1
# [18] = molecular target: ETV6 (Homo sapiens, UniProt P41212 1-452); conditions: protein: recombinant; tags: N-terminal GST; dsDNA, one strand shown
# Summary of the method: as §1
# Sequence of ETV5 (P41161 whole entry): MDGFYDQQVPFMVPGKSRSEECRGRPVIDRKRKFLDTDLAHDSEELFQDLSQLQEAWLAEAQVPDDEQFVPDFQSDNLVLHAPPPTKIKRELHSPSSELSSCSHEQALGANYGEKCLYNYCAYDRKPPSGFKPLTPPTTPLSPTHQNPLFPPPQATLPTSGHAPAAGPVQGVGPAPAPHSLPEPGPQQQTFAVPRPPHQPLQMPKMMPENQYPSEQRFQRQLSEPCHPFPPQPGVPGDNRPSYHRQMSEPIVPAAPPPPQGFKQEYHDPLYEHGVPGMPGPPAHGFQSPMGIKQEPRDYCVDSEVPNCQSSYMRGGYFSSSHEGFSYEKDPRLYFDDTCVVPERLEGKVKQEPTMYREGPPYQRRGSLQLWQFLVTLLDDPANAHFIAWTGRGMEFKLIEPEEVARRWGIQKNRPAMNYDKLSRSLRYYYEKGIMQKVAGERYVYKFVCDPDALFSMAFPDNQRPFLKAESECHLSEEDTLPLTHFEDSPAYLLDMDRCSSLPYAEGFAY
# Sequence of ELF4 (Q99607 whole entry): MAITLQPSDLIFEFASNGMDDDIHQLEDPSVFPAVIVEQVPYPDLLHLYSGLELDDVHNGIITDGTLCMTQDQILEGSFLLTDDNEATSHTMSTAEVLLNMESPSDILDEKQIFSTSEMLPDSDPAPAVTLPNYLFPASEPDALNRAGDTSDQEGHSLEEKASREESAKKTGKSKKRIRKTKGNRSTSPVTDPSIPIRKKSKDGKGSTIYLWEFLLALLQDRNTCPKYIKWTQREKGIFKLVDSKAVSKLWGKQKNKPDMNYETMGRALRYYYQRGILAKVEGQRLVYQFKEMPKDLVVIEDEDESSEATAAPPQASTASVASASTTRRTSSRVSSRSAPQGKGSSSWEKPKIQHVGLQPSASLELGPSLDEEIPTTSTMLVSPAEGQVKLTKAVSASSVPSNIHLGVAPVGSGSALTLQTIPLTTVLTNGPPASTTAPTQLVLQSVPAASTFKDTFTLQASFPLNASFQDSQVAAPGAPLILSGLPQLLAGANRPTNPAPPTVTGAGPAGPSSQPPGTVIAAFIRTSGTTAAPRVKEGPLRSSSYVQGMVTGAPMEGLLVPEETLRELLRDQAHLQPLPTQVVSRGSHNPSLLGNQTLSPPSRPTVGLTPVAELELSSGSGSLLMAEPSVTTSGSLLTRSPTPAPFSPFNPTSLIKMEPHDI
# Sequence of HSF1 (Q00613 whole entry): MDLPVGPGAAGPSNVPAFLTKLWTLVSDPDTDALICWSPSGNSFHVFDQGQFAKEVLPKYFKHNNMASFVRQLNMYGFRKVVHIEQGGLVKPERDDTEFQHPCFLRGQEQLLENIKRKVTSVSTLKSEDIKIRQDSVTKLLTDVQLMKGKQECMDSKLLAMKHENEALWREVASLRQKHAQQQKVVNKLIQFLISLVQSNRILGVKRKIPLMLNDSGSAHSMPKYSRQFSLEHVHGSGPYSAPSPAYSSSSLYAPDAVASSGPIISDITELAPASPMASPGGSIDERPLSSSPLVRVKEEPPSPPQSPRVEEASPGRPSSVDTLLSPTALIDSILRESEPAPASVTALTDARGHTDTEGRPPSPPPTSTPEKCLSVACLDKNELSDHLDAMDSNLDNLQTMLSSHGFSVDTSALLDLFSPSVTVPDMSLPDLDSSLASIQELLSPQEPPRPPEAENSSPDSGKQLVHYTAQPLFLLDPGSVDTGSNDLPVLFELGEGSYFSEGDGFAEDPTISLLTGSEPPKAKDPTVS
# Sequence of ETV6 (P41212 whole entry): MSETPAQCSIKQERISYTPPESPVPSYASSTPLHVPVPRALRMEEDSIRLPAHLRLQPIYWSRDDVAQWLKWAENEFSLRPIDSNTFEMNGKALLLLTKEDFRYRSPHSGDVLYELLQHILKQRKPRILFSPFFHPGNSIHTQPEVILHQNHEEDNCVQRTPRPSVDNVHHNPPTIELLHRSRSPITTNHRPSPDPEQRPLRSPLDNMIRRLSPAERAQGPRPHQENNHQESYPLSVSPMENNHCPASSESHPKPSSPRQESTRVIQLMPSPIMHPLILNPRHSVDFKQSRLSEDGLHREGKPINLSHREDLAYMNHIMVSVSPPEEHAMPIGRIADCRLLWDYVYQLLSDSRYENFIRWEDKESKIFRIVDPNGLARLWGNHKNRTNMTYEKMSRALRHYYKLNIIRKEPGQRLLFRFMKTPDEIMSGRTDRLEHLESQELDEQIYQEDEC
# Sequence of CRX (O43186 whole entry): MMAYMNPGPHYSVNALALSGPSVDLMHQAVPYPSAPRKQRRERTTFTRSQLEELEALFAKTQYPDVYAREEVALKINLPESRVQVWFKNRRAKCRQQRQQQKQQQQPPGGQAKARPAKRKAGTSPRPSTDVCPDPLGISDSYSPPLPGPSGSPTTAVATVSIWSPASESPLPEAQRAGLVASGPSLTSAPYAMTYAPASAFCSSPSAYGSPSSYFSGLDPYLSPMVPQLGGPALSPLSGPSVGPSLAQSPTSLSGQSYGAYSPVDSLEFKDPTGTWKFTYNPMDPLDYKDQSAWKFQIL
# Sequence of ETV1 (P50549 whole entry): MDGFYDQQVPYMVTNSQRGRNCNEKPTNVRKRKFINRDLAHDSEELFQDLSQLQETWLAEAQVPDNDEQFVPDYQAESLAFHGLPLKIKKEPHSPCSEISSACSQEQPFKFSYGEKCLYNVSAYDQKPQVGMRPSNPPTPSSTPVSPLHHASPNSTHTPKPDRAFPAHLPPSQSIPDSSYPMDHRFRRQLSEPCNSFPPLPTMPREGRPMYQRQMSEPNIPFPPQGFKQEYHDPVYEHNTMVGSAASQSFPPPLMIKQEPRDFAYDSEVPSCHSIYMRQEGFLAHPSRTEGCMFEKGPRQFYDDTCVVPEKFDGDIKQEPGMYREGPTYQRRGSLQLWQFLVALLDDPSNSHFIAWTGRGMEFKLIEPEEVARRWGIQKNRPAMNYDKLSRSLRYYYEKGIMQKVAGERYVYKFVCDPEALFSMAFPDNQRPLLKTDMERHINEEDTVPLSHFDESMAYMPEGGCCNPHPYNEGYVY
sequence,measurement,setting,value
GTAATA,binding signal,[1],"1.11 fold enrichment (6-mer frequency, TF over GST control)"
same,binding signal,[2],"1.13 fold enrichment (6-mer frequency, TF over GST control)"
same,binding signal,[3],"1.24 fold enrichment (6-mer frequency, TF over GST control)"
same,binding signal,[4],"1.27 fold enrichment (6-mer frequency, TF over GST control)"
same,binding signal,[5],"1.16 fold enrichment (6-mer frequency, TF over GST control)"
same,binding signal,[6],"1.27 fold enrichment (6-mer frequency, TF over GST control)"
same,binding signal,[7],"1.09 fold enrichment (6-mer frequency, TF over GST control)"
same,binding signal,[8],"1.22 fold enrichment (6-mer frequency, TF over GST control)"
same,binding signal,[9],"1.52 fold enrichment (6-mer frequency, TF over GST control)"
same,binding signal,[10],"1.13 fold enrichment (6-mer frequency, TF over GST control)"
same,binding signal,[11],"1.12 fold enrichment (6-mer frequency, TF over GST control)"
same,binding signal,[12],"1.16 fold enrichment (6-mer frequency, TF over GST control)"
same,binding signal,[13],"1.11 fold enrichment (6-mer frequency, TF over GST control)"
same,binding signal,[14],"1.16 fold enrichment (6-mer frequency, TF over GST control)"
same,binding signal,[15],"1.29 fold enrichment (6-mer frequency, TF over GST control)"
same,binding signal,[16],"1.2 fold enrichment (6-mer frequency, TF over GST control)"
same,binding signal,[17],"1.06 fold enrichment (6-mer frequency, TF over GST control)"
same,binding signal,[18],"1.16 fold enrichment (6-mer frequency, TF over GST control)"

# Reference: paper PMC7862700, “An all-to-all approach to the identification of sequence-specific readers for epigenetic DNA modifications on cytosine”
